Source: PubChem BioAssay AID1851 (National Center for Advancing Translational Sciences (NCATS), 2009)
Screen size: about 16,000 compounds; about 5,800 (36%) were called active. Not shown: some 23% with an inconclusive outcome. Calls come from the whole dose curve; as a rule, active = well fitted curve in the direction sought with a large enough effect; inconclusive = small, poorly fitted or top-dose-only effect, or effect the other way; inactive = no such curve, though single readings can be large or run the other way. This is one part of the list.
% is set by controls: 0 for no effect and ±100 for the full control effect.

What follows are molecules tested against Cytochrome P450 2C19 (Homo sapiens) (UniProt P33261) (assay: Cytochrome panel assay with activity outcomes). Conditions: recombinant CYP, pro-luciferin dealkylation, luminescence, p450-cyp2c19; series mostly up to 57.1 µM; activity, negative = inhibition: at the top concentration.
Sequence of Cytochrome P450 2C19 (Homo sapiens) (P33261 whole entry, looked up): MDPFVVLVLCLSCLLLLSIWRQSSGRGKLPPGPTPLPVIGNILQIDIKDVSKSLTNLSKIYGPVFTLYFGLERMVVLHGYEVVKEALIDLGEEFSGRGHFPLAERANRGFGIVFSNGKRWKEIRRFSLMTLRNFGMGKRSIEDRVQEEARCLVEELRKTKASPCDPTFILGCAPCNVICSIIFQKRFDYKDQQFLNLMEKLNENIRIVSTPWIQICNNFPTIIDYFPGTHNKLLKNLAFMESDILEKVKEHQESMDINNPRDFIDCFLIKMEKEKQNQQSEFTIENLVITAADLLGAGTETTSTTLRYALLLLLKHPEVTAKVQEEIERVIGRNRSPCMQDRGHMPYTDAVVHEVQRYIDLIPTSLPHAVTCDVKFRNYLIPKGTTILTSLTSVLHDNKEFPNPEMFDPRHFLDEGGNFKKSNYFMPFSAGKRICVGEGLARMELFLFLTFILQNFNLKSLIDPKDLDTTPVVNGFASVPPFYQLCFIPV
With `COc1ccc(N(CC(=O)NN=C2CCCC2)S(=O)(=O)c2ccccc2)cc1` the AC50 was 6.31 µM (active).
`CCCCOc1cc(C[C@@H]2CNC(=O)N2)ccc1OC` was tested, and the “activity, negative = inhibition” value was 6.71% (inactive).
In the case of `COc1ccc(O[C@H]2C=C[C@@H](c3ccccc3)O[C@H]2CO/N=C2/[C@H]3O[C@@H]3[C@@H](O)[C@H]3[C@H]2CCn2c(=O)n(-c4ccccc4)c(=O)n23)cc1`, the AC50 is reported as 2.51 µM (active).
`CNc1nc(NCCOC23CC4CC(CC(C4)C2)C3)nc(OCC(F)(F)F)n1` was tested, and the AC50 was 1.41 µM (active).
With `CCO[P@]1(=O)OC[C@@H]2O[C@H](n3cnc4c(N)ncnc43)[C@H](O)[C@@H]2O1` the activity, negative = inhibition was 14% [at 11.4 µM] (inactive).
With `Cc1nnc(SCC(=O)N2CC(=O)Nc3ccccc32)n1Cc1ccccc1` the “activity, negative = inhibition” value was 1.13% (inactive).
With `Cn1ncc(C#N)c1NC(=O)C1CC(c2ccc(Cl)cc2)=NO1` (configuration not stated) the AC50 was 0.316 µM (active).
In the case of `Cc1ccc(C)c(S(=O)(=O)NC(C)C(=O)Nc2ccc(-c3nc4ccccc4s3)cc2)c1` (configuration not stated), the “activity, negative = inhibition” value is reported as -21.3% (inactive).
For `N=C1C(c2nc(-c3ccc(F)cc3)cs2)=C(O)CN1CCCN1CCOCC1`, the AC50 was 25.1 µM (active).
`CC(C)[C@@H](OCc1ccccc1)[C@H](C)/C=N\OC[C@@H](O)[C@@H]1O[C@@H]2OC(C)(C)O[C@@H]2[C@H]1O` was tested, and the activity, negative = inhibition was -18.3% [at 11.4 µM] (inactive).
In the case of `Nc1nc2n[nH]nc2c(=O)[nH]1`, the activity, negative = inhibition is reported as 32.2% [at 25.6 µM] (inactive).
With `Clc1ccc(CN2CCCN(Cc3ccc(Cl)cc3)C2c2cc3ccccc3c3ccccc23)cc1` the AC50 was 0.794 µM (active).
In the case of `COc1ccc(O[C@H]2C=C[C@@H](c3ccccc3)O[C@H]2COC(=O)CC/C(C)=N/O[C@@H]2O[C@H](COC(C)=O)[C@H](OC(C)=O)[C@H](OC(C)=O)[C@H]2OC(C)=O)cc1`, the AC50 is reported as 1.58 µM (active).
For `COc1ccc(/C=C/C(=O)Oc2cccc(/C=N/NC(=O)COc3c(C)cccc3C)c2)cc1`, the “activity, negative = inhibition” value was -25% (inactive).
With `CN(C)c1cc(-c2cccc(NS(C)(=O)=O)c2)ncn1` the “activity, negative = inhibition” value was -19% (inactive).
With `CC1CCCC(C)N1C(=O)c1cc(-c2ccc(Cl)c(Cl)c2)on1` (configuration not stated) the AC50 was 11.2 µM (active).
For `COc1ccc(O[C@H]2C=C[C@@H](c3ccccc3)O[C@H]2COC(=O)N2CCCCC2)cc1`, the AC50 was 0.501 µM (active).
`O=C(COc1ccc(/C=N/NC(=O)c2ccccc2)cc1)Nc1ccc([N+](=O)[O-])cc1` was tested, and the “activity, negative = inhibition” value was 47% (inactive).
In the case of `O=C(O)/C(=C\c1ccccc1)Cc1ccccc1`, the activity, negative = inhibition is reported as -14.2% [at 11.4 µM] (inactive).
`CS/C(N)=N/N=C/c1ccc([N+](=O)[O-])cc1` was tested, and the AC50 was 14.1 µM (active).
For `CCCCNC(=O)C1C2C=CC3(CN(Cc4ccccc4Cl)C(=O)C13)O2` (configuration not stated), the AC50 was 20 µM (active).
With `CN=c1nc(-c2ccccc2)n(-c2ccccc2)s1` the AC50 was 3.16 µM (active).
For `CCN1C(=O)[C@H]2[C@@H]3[C@H](O)C=CC(=O)[C@H]3CC[C@H]2C1=O`, the activity, negative = inhibition was -2.48% [at 11.4 µM] (inactive).
With `Cc1c(N(C)CS(=O)(=O)O)c(=O)n(-c2ccccc2)n1C` the activity, negative = inhibition was 8.53% [at 25.6 µM] (inactive).
In the case of `O=C(O)c1nn(-c2ccc(Cl)cc2)c2c1C(=O)c1ccccc1C2=O`, the activity, negative = inhibition is reported as 4.89% [at 11.4 µM] (inactive).
In the case of `COc1cc(OC)nc(NC(C)=O)n1`, the “activity, negative = inhibition” value is reported as 14.4% (inactive).
In the case of `CCOC(=O)c1cc2sc(C)cc2n1CC(=O)N1CCN(C(=O)c2ccco2)CC1`, the AC50 is reported as 25.1 µM (active).
`CCOC(=O)c1ccc2nc(C)c(CCC(C)=O)c(Cl)c2c1` was tested, and the AC50 was 5.62 µM (active).
`CCCC(O)(CCC)C(=O)NN1CCCCC1` was tested, and the AC50 was “inactive”.
In the case of `CCOC(=O)c1cnc(SCCc2ccccc2)nc1N`, the AC50 is reported as 7.94 µM (active).
With `Cc1cc(C(=O)Nc2ccc(N3CCOCC3)cc2)c2ccccc2n1` the “activity, negative = inhibition” value was -16.6% (inactive).
With `CCN(CC(=O)O)CC(=O)O` the activity, negative = inhibition was 7.01% [at 11.4 µM] (inactive).
For `COc1ccc(O[C@H]2C=C[C@@H](c3ccccc3)O[C@H]2CO/N=C\C[C@@H]2C=C[C@H](OC(C)=O)[C@H](COC(C)=O)O2)cc1`, the AC50 was 0.794 µM (active).
`CN(C)c1ncc2nc(-c3ccc(Cl)cc3)c(=O)n(C[C@H]3CCCO3)c2n1` was tested, and the “activity, negative = inhibition” value was 6.36% (inactive).
In the case of `CN(CCc1ccc(Cl)c(Cl)c1)C[C@@H](O)COc1ccc(NS(C)(=O)=O)cc1`, the AC50 is reported as 2 µM (active).
For `O=c1[nH]c(=O)n([C@@H]2C[C@H](O)[C@H](CO)O2)cc1I`, the activity, negative = inhibition was 15.4% [at 25.6 µM] (inactive).
In the case of `COc1ccc(O[C@H]2C=C[C@@H](c3ccccc3)O[C@H]2COC(=O)CC/C(C)=N/OCC[C@@H]2C=C[C@H](OC(C)=O)[C@H](COC(C)=O)O2)cc1`, the AC50 is reported as 0.398 µM (active).
With `O=C(N/C(=C\c1cccnc1)C(=O)N1CCOCC1)c1cccc(Br)c1` the “activity, negative = inhibition” value was -4.28% (inactive).
In the case of `O=C(O)[C@@H]1[C@H](C(=O)O)[C@H]2C(=O)C=C[C@H]1N2Cc1ccccc1`, the activity, negative = inhibition is reported as 2.25% [at 11.4 µM] (inactive).
In the case of `C=CCNC(=O)c1onc(CSc2ccc(F)cc2)c1C(=O)O`, the AC50 is reported as 5.62 µM (active).
With `Cc1nc2ccccc2c(=O)n1NC(=O)c1ccccc1Cl` the AC50 was 20 µM (active).
`Cc1ncc(CO)c(CO)c1O` was tested, and the activity, negative = inhibition was -13.5% [at 25.6 µM] (inactive).
In the case of `COc1cccc(NC(=O)Cc2c(C(=O)O)[nH]c3ccccc23)c1`, the “activity, negative = inhibition” value is reported as -10.4% (inactive).
In the case of `COc1ccc(O[C@H]2C=C[C@@H](c3ccccc3)O[C@H]2COC(=O)CC/C(C)=N\O[C@@H](C)c2cc(-c3c(C)cc(C)cc3C)no2)cc1`, the AC50 is reported as 0.1 µM (active).
For `COc1ccc(O[C@H]2C=C[C@@H](c3ccccc3)O[C@H]2COC(=O)CC/C(C)=N\OC[C@@H](O)[C@H]2O[C@H]3OC(C)(C)O[C@H]3[C@@H]2O)cc1`, the AC50 was 0.00501 µM (active).
With `CO/N=C(\C)CCN1CCCCc2nc(C)c(C)cc21` the activity, negative = inhibition was -22.3% [at 11.4 µM] (inactive).
With `CCC(=O)N(Cc1ccco1)c1nc(-c2ccccc2)cs1` the AC50 was 5.62 µM (active).
In the case of `CCn1c(CC(C)C)n[nH]c1=S`, the “activity, negative = inhibition” value is reported as 16% (inactive).
For `Cc1ccccc1-c1cc(Nc2ccccc2)ncn1`, the AC50 was 3.16 µM (active).
`Fc1ccc2nc(Nc3nc4c(s3)CCCC4)sc2c1` was tested, and the AC50 was 17.8 µM (active).
With `CC(CO)(CO)N=Cc1cc(I)cc(I)c1O` the activity, negative = inhibition was -13.1% [at 11.4 µM] (inactive).
In the case of `O=C1CN2CCN(CC2)CC(=O)Nc2ccc(cc2)S(=O)(=O)c2ccc(cc2)NC(=O)CN2CCN(CC2)CC(=O)Nc2ccc(cc2)S(=O)(=O)c2ccc(cc2)N1`, the activity, negative = inhibition is reported as -8.07% [at 11.4 µM] (inactive).
For `CC(=O)OC[C@@H]1O[C@@H](O/N=C2/C[C@@H](O)[C@@H](O)[C@@H]3[C@@H]4C(=O)N(C5CCCCC5)C(=O)[C@H]4CC[C@@H]23)[C@H](OC(C)=O)[C@H](OC(C)=O)[C@@H]1OC(C)=O`, the activity, negative = inhibition was 2.25% [at 11.4 µM] (inactive).
In the case of `CCn1cc(C(=O)O)c(=O)c2cnc(N3CCNCC3)nc21`, the activity, negative = inhibition is reported as 32.6% [at 25.6 µM] (inactive).
With `C[C@@H]1CC[C@H]2C(=O)N3[C@@H](CC[C@@H](C)[C@@H]3c3ccc(Br)cc3)C(=O)N2[C@@H]1c1ccc(Br)cc1` the activity, negative = inhibition was -27.6% [at 11.4 µM] (inactive).
With `CCN1C(=O)[C@H]2[C@H]3[C@H](O)[C@H](O)C/C(=N/OCC[C@H]4C=C[C@H](OC(C)=O)[C@@H](COC(C)=O)O4)[C@@H]3CC[C@@H]2C1=O` the activity, negative = inhibition was 0.181% [at 11.4 µM] (inactive).
With `N#Cc1cccc(C(c2nnnn2C2CCCC2)N2CCCCCC2)c1` (configuration not stated) the AC50 was 5.62 µM (active).
With `COC(=O)[C@@H]1CC[C@H](C)[C@@H](c2ccc(C)cc2)N1C(=O)c1ccc(/C=N\O[C@@H](C)c2cn([C@H](CO)Cc3ccccc3)nn2)cc1` the AC50 was 3.98 µM (active).
For `O=c1c2ccccc2nnn1CSc1nnnn1-c1ccccc1`, the AC50 was 7.94 µM (active).
With `O=[N+]([O-])c1ccc(CS(=O)Cc2ccccc2)cc1` (configuration not stated) the AC50 was 1.26 µM (active).
In the case of `COC(=O)C1=C(CSc2nncn2C)NC(=O)NC1c1ccc(F)cc1` (configuration not stated), the “activity, negative = inhibition” value is reported as -22.7% (inactive).
With `Nn1nnc2ccccc21` the “activity, negative = inhibition” value was -11.1% (inactive).
With `N[C@H](C(=O)O)[C@H](O)C(=O)O` the “activity, negative = inhibition” value was -18% (inactive).
With `Cc1cc(C2C(C#N)=C(N)OC3=C2C(=O)CC(C)(C)C3)c(C)s1` (configuration not stated) the AC50 was 4.47 µM (active).
For `COc1ccccc1CCn1c(=O)c(-c2cccs2)nc2cncnc21`, the AC50 was 2 µM (active).
With `S=C(NCCSCc1ccc(Cl)cc1Cl)Nc1ccccc1` the AC50 was 1.12 µM (active).
In the case of `CN1CCc2cc(Cl)c(O)cc2[C@@H](c2ccccc2)C1`, the “activity, negative = inhibition” value is reported as 24% (inactive).
In the case of `Cn1cccc1C(=O)N1CCC2(CC1)CN(C(=O)Nc1ccccc1)C2`, the “activity, negative = inhibition” value is reported as -10.7% (inactive).
`CCCCCC/C(C)=C1/SC(=S)NC1=O` was tested, and the AC50 was 3.55 µM (active).
With `COc1ccc(O[C@H]2C=C[C@@H](c3ccccc3)O[C@H]2CO/N=C(/C)CCC(=O)OC[C@@H]2O[C@H](c3ccccc3)C=C[C@@H]2Oc2ccc(OC)cc2)cc1` the AC50 was 0.1 µM (active).
In the case of `COCC(=O)Nc1c(I)c(C(=O)NC[C@@H](O)CO)c(I)c(C(=O)N(C)C[C@@H](O)CO)c1I`, the activity, negative = inhibition is reported as -21.5% [at 25.6 µM] (inactive).
In the case of `Cc1nc2cncnc2n(Cc2ccccc2)c1=O`, the AC50 is reported as 0.158 µM (active).
For `Cc1cc(C=C(C#N)C#N)c(C)n1-c1ccccc1`, the AC50 was 1 µM (active).
In the case of `CC/C=C\CC[C@H](O)C1=CCCCC1=O`, the “activity, negative = inhibition” value is reported as 13.3% [at 11.4 µM] (inactive).
`Cn1cccc1C(=O)N1CCC2(CC1)CCN(c1ccccc1)CC2` was tested, and the “activity, negative = inhibition” value was -18.5% (inactive).
`COc1ccccc1CN1CCC2(CC1)CCN(S(=O)(=O)c1ccccc1)CC2` was tested, and the “activity, negative = inhibition” value was 18.2% (inactive).
In the case of `C#CCCCO/N=C1/C[C@@H](O)[C@@H](O)[C@@H]2[C@@H]3C(=O)N([C@@H](C)c4ccccc4)C(=O)[C@H]3CC[C@@H]12`, the activity, negative = inhibition is reported as -27.9% [at 11.4 µM] (inactive).
`Cc1ccccc1CN1C2=NCCN2C(=O)C2=C1CCN(Cc1ccccc1)C2` was tested, and the activity, negative = inhibition was 10.2% [at 11.4 µM] (inactive).
In the case of `CC(C)Cn1c(SCc2nc3ccccc3c(=O)[nH]2)nc2ccccc2c1=O`, the AC50 is reported as 2.51 µM (active).
With `Cc1ccc(-c2c(C#N)c(N)n(-c3ccccc3)c(=O)c2C#N)cc1` the “activity, negative = inhibition” value was -29.3% (inactive).
`Cc1nc2cnc(N(C)C)nc2n(C)c1=O` was tested, and the “activity, negative = inhibition” value was -10.6% (inactive).
`O=C(O)[C@H]1CN(CCCP(=O)(O)O)CCN1` was tested, and the “activity, negative = inhibition” value was -8.91% (inactive).
